Screening results as filed in PubChem.
Compounds with a hit are over-represented: about 4.1% of the library has one in this group of screens.
hcDAF12 agonist: activates DAF-12 receptor from parasite H. contortus; AID 652067; 1.4% of 370,000 active; activation, % at 6.8 µM; HEK293 hcDAF-12 lit1-tk-luc reporter, luminescence; 0% DMSO, 100% Δ7-dafachronic acid;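 active = activation above the mean of all tested compounds plus 3 SD, cut at about 5.5% in these data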;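 also: 100% = response to 3 µM Δ7-dafachronic acid high control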
PolyA inh: inhibitors of polyadenylation in S. cerevisiae | S. cerevisiae SKY197-pL101 polyadenylation reporter, beta-gal luminescence; efflux-impaired pdr1/pdr3 knockout yeast; score 100 = 6 SD above DMSO | activity score, % at 12 µM | 0.02% of 300,000 active | AID 1875;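 active = lowest replicate activity score at least 50, where 100 means six control SD above control mean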;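 also: yeast exposed to compound for 9 h at 30 °C; higher score means more reporter readthrough which indicates perturbed polyadenylation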
DAX1 inh-1: inhibitors of DAX1 repression of SF-1 activated StAR promoter; 1.1% of 370,000 active; HEK293T StAR-luciferase reporter, SF-1/DAX-1 repression relief; inhibition, % at 6.8 µM;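 active = inhibition above the mean over all tested compounds plus 3 SD, cut at about 3.6% in these data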;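 also: 0% = DAX-1 cells with DMSO and 100% = cells lacking DAX-1 with DMSO; higher inhibition means more luminescence from relief of DAX-1 repression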
hgDAF12 agonist: hgDAF-12 agonism, primary luciferase screen. HEK293 GAL4-hgDAF12 UAS-luciferase reporter, agonist luminescence; normalized to butyrate control. activation, % at 6.8 µM. 1.8% of 370,000 active;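 active = activation above a cutoff set at the mean of all screened compounds plus 3 SD, cut at about 10% in these data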;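 also: 0% = DMSO wells and 100% = sodium butyrate wells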
ssDAF12 agonist: activators of S. stercoralis DAF-12 nuclear receptor. activation, % at 6.8 µM. 1% of 370,000 active. HEK293 ssDAF-12/GRIP1 lit1-tk-luc reporter, luminescence; % of 3 µM dafachronic acid response;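 active = activation above the mean over all tested compounds plus 3 SD, cut at about 0.9% in these data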;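 also: 0% = DMSO-only wells and 100% = 3 µM delta7-dafachronic acid wells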
DAX1 inh-2: inhibits human nuclear receptor DAX1; 0.99% of 340,000 active; inhibition, % at 6.75 µM; AID 504766; HEK293 Gal4-DAX1 luciferase reporter, luminescence;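 active = inhibition above the mean over all tested compounds plus 3 SD, cut at about 4.2% in these data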;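 also: 0% = DAX1-transfected cells with DMSO and 100% = empty-vector control cells with DMSO; inhibition shows as a rise in luminescence from relieved DAX1 repression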
LXR ag: LXR-beta agonism as hcDAF-12 counter-screen | shares compounds with hcDAF12 agonist | HEK293 Gal4-LXR tk-luc reporter, luminescence, 24 h; normalized: DMSO 0%, positive control 100% | activation, % at 6.8 µM | 3,400 tested, under 10 active | AID 743027;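 active = mean percent activation of the reporter above a cutoff set as the average over tested compounds plus their standard deviation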
Target sequence (P55055 whole entry, looked up, the tested form may be a part): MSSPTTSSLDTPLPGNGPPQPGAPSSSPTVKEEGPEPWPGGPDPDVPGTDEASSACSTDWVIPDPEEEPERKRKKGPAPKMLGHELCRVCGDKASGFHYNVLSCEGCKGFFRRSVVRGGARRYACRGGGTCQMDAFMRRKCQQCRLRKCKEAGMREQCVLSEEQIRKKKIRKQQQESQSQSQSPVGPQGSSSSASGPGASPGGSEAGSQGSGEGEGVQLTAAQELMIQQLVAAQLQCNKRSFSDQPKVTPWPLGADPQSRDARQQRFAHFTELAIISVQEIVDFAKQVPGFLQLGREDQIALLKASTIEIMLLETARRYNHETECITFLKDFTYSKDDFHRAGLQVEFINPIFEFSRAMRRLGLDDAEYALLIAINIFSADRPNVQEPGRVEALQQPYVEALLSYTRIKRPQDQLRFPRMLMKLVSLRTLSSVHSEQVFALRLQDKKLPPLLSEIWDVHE
hcDAF12 ag: hcDAF-12 agonism, confirmation assay; shares compounds with hcDAF12 agonist; HEK293 hcDAF-12 lit1-tk-luc reporter, luminescence; % of Δ7-dafachronic acid response; 61% of 3,400 active; AID 743032; activation, % at 6.8 µM;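 active = mean activation across triplicate tests above the threshold derived from the earlier primary screen, cut at about 5.5% in these data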;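 also: 0% = DMSO only wells and 100% = 3 µM Δ7-dafachronic acid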
hgDAF12 ag: hgDAF-12 agonism, confirmation assay; shares compounds with hgDAF12 agonist; HEK293 GAL4-hgDAF12 luciferase reporter, agonist mode; percent of butyrate response; 80% of 3,300 active; activation, % at 6.8 µM;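 active = mean activation over triplicate wells above the hit cutoff derived from the earlier primary screen, cut at about 11% in these data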;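 also: 0% = DMSO low control and 100% = 2 mM sodium butyrate high control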
LXR ag 2: LXR-beta agonism as DAF-12 counter-screen; shares compounds with hgDAF12 agonist; HEK293 Gal4-LXR luciferase reporter, 24 h; activation, % at 6.8 µM; 3,300 tested, under 10 active; AID 743051;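 active = mean activation of the triplicate above a set limit carried over from the primary screen, none filed active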
Active calls of the source: *; / = no result given; ! = not active in a repeat.

SMILES	hcDAF12 agonist	PolyA inh	DAX1 inh-1	hgDAF12 agonist	ssDAF12 agonist	DAX1 inh-2	LXR ag	hcDAF12 ag	hgDAF12 ag	LXR ag 2
O=C(Nc1nc2ccc(F)cc2s1)c1cccs1	19*	-14	3	18*	2.7*	1	1	8.1*	19*	1
CNc1cncc(-c2ccc(OC)cc2)n1	2	/	2	8	1	/	/	/	/	/
COc1cc(NC(=O)C/C(C)=N/NC(=O)c2cccs2)c(OC)cc1Cl	7.9*	3	4.0*	15*	0	2	0	4	6	0
Cc1c(C(C)(C)C)sc(=NC(=O)c2ccccc2O)n1C	6.9*	-9	1	14*	0	2	2	14*	15*	1
COCCCN1CC(=O)N2C(c3cccc(C)c3)c3[nH]c4ccccc4c3C[C@H]2C1=O (some centres undefined)	4	-1	0	-2	-1	0	/	/	/	/
COC(=O)[C@]12C[C@H](CC(=O)N3CCOCC3)C(=O)N(CCC3=CCCCC3)C1=C[C@H](C1CCCC1)O[C@@H]2C	-2	/	0	-2	-2	/	/	/	/	/
C/C(=N/NC(=O)c1cccs1)c1ccco1	3	25	3	18*	0	2	/	/	9	0
Cc1ccc(NC(=O)CN2C(=O)NC(C)(c3ccc4c(c3)OCO4)C2=O)cc1 (centres undefined)	-1	/	-2	0	-1	2	/	/	/	/
CC(=O)Nc1nonc1NC(=O)COc1ccccc1	-1	-6	1	9	0	-1	/	/	/	/
N#Cc1ccccc1NC(=O)c1ccc2c(c1)OCCO2	0	-12	1	8	0	1	/	/	/	/
Cc1ccc(C2=NN(S(C)(=O)=O)C(c3cccs3)C2)cc1 (centres undefined)	7.6*	5	2	14*	0	3	1	5	14*	0
COc1ccc(C2Nc3ccccc3C(=O)N2Cc2ccco2)cc1COc1ccccc1C (centres undefined)	-1	/	/	-2	-2	/	/	/	/	/
Cc1ccc(C2(C)NC(=O)N(CC(=O)Nc3ccc(-c4nc5ccc(C)cc5s4)cc3)C2=O)cc1 (centres undefined)	4	25	2	24*	1.1*	1	/	/	12*	0
O=C(NNC1=C(C(=O)C(F)(F)F)CCC1)c1cccc(O)c1	2	19	4.3*	13*	0	3	/	/	6	0
CC(C)(N[C@@H](Cc1ccccc1)C(=O)NCC(c1ccccc1)c1ccccc1)C(=O)NC1CCCCC1	0	/	/	1	-2	/	/	/	/	/
COc1cccc(Cn2cc(COC(=O)N(C)Cc3ccccc3)nn2)c1	-2	/	-1	-1	-1	/	/	/	/	/
Cc1ccc(C(=O)Nc2ncc(C)s2)o1	3	-11	2	20*	0	1	/	/	15*	1
CC1=CC(C)=Nc2ccc(C)cc2N1	5.6*	9	4.1*	16*	0	2	0	3	12*!	1
COc1ccc2c(c1)[C@@]1(OCCC=C[C@H]1C)C(=O)N2Cc1ccccc1C(F)(F)F	-2	/	0	1	-1	/	/	/	/	/
Cc1ccc(/C(=N/Nc2ncnc3ccccc23)C(=O)O)cc1	17*	-10	3.7*	18*	1.9*	3	0	6.3*	12*	0
c1ccc2c(c1)CCN(c1nc3cc4c(cc3s1)OCO4)C2	8.8*	2	4.2*	14*	2.2*	3	2	8.1*	19*	1
Cc1cc(C)c2c(N)c(C(=O)Nc3ccc(F)cc3)sc2n1	8.8*	-3	3	14*	0	3	2	16*	24*	1
Cc1cc(C(=O)CN2C(=O)NC3(CCCCC3)C2=O)c(C)n1Cc1ccc2c(c1)OCO2	-1	20	0	8	-1	1	/	/	/	/
CC(=O)Nc1ccc(S(=O)(=O)Nc2cc(S(=O)(=O)N3CCCCC3)ccc2O)cc1	0	/	0	1	-2	1	/	/	/	/
Cc1csc(NC(=O)/C=C/c2ccco2)n1	6.6*	-19	2	14*	-1	0	1	3	13*	1
SMILES	hcDAF12 agonist	PolyA inh	DAX1 inh-1	hgDAF12 agonist	ssDAF12 agonist	DAX1 inh-2	LXR ag	hcDAF12 ag	hgDAF12 ag	LXR ag 2
N#CCC[C@@H]1CC[C@]2(CCCN(C(=O)c3ccccc3)C2)O1	-1	/	1	4	-1	/	/	/	/	/
COC[C@@H]1CCCN1c1ccc2c(c1)OCCCN(C1CC1)S2(=O)=O	-2	/	-1	1	-1	/	/	/	/	/
O=c1c(-c2cc3ccccc3o2)[n+]([O-])c2ccccc2n1OCc1ccccn1	15*	-12	4.3*	18*	2.2*	4	1	9.7*	21*	1
N/C(=N\OC(=O)COc1ccc(Br)cc1Cl)c1ccncc1	6.3*	/	4.0*	14*	0	2	/	/	16*	1
COc1ccc(-n2c(SCC(=O)Nc3ccc(Oc4ccccc4)cc3)nnc2-c2ccco2)cc1	-2	/	-3	2	-2	/	/	/	/	/
O=C(NN/C(=N/S(=O)(=O)c1ccc(Cl)cc1)c1ccccc1)c1cccc(Cl)c1	8.8*	-12	2	16*	1.2*	1	1	7.6*	18*	1
CC(C)(C)CCN1CCC[C@H](NC(=O)COc2ccc(F)c(Cl)c2)C1	1	/	/	-3	-1	/	/	/	/	/
COc1ccc(NC(=O)N(C)C[C@@H]2OCCCC[C@@H](C)Oc3ccc(NS(C)(=O)=O)cc3C(=O)N([C@H](C)CO)C[C@@H]2C)cc1	-1	/	0	0	0	/	/	/	/	/
O=C(Nc1nc2ccccc2[nH]1)c1cccc(Cl)c1	8.2*	-13	1	16*	1	2	2	5.8*	17*	1
COc1ccc(CN2CCC2(C)C(=O)NCCc2c[nH]c3ccccc23)c2ccccc12 (centres undefined)	-1	/	-1	0	-1	/	/	/	/	/
c1csc(C2=NNC(=NC3CCCCC3)SC2)c1	10*	5	3	17*	1.5*	/	1	6	16*	1
O=C(CS(=O)(=O)c1ccccc1)N1CCc2ccccc21	13*	-9	3	21*	1.9*	2	1	9.1*	17*	1
CC(=NNC(N)=S)c1ccc2cc3c(cc2c1)OCO3	4	/	3	25*	0	4	/	/	13*	1
